Screens as filed in PubChem.
Hits are enriched below; roughly 19% of the tested compounds scored in any of these assays.
Pf growth 96h: inhibits malaria parasite growth, 96 h | P. falciparum luciferase reporter growth, 96 h | Potency, µM (series often up to 28.7 µM), without a hit: at the highest dose activity change, negative = inhibition, hits mostly inhibitors | 6.9% of 320,000 active | AID 504834; also: potency is read from the fitted curve at half-maximal effect; % is scaled to controls: 0 for no effect and ±100 for the full control effect
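Compounds incubated with erythrocytes infected by luciferase-expressing P. falciparum (2% hematocrit, 0.05% parasitemia final) for 96 hours, 37 C in 5% CO2. Growth inhibition scored as decreased luciferase luminescence.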
Cycloheximide cs: counter-screen hit for Shiga toxin inhibitors, cycloheximide; cell reporter, cycloheximide protein synthesis inhibition counterscreen; max response, %; 12% of 300,000 active; in the data active = max response mostly above about 13%, no sharp cut-off; inactive = mostly below about 14%; also: read at 38.3 µM for the half of the compounds with a filed dose; 0% is about no effect
Pf growth 48h: inhibits P. falciparum growth in the first generation, 48 h; P. falciparum luciferase growth in erythrocytes, 48 h; Potency, µM (highest dose often 28.7 µM), for the others: at the top dose activity change, negative = inhibition, hits mostly inhibitors; 5.9% of 310,000 active; AID 504832; also: potency is read from the fitted curve at half-maximal effect; % is scaled to controls: 0 for no effect and ±100 for the full control effect
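Firefly luciferase activity from engineered P. falciparum reports growth; inhibitors lower the luminescent signal. Cultures contained 2% hematocrit erythrocytes at 0.1% final parasitemia.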
SARS PLP yeast: inhibitors of SARS-CoV papain-like protease in yeast. S. cerevisiae expressing SARS-CoV PLpro, growth rescue. 0.19% of 330,000 active. Potency, µM (highest dose often 32.9 µM), for the others: at the highest dose activity, positive = growth rescue, most hits filed as activators; calls by dose curve; also: potency is read from the fitted curve at half-maximal effect; 0% is about no effect; nearly all actives have a fitted effect of over 55% in size
Shiga inhibitor: blocks Shiga toxin action in Vero cells | 9.2% of 290,000 active | Vero cells, Shiga toxin protein synthesis inhibition reporter | inhibition, % at 38.7 µM; in the data active = inhibition mostly above about 28%, no sharp cut-off; inactive = mostly below about 43%; also: 0% is about no effect
AMA1 RON2 block: disrupts binding of P. falciparum AMA1 to RON2. 0.2% of 360,000 active. AlphaScreen AMA1-biotinylated RON2 peptide binding. Potency, µM (highest dose often 58.2 µM), without a hit: at the top dose activity change, negative = inhibition, usual class: inhibitors;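 also: potency is read from the fitted curve at half-maximal effect; 0% = vehicle wells and -100% = peptide control; nearly all actives have a fitted effect of over 45% in size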
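AMA1 (3D7) with his tag at 25 nM final met compounds first, then biotinylated RON2 peptide at 25 nM; detection used donor plus acceptor beads, 10 µg/mL apiece, read by AlphaScreen after 30 min at room temperature.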
Starred values were filed as active, the others as inactive; ? = inconclusive; nt = no result shown; ! = not confirmed by another sample; [ ] = dose if it differs, or a comment. Unless noted, calls follow the shape of the dose curve; as a rule, active = well fitted curve in the direction sought with a large enough effect; inconclusive = small, poorly fitted or top-dose-only effect, or another doubt; inactive = no such curve, though single readings can be large; an effect the other way counts as inactive or inconclusive.

SMILES | Pf growth 96h | Cycloheximide cs | Pf growth 48h | SARS PLP yeast | Shiga inhibitor | AMA1 RON2 block
Cc1ccccc1NC(=O)CSc1nnc(C2CC2)n1CC1CCCO1 (stereo not given) | 28.2% | -4.6 | 16.4% | 13.7% | -8.9 | 9.8%
CC(=O)Nc1ccc(NS(=O)(=O)c2c(Cl)cccc2Cl)cc1 | ? | -3.6 | -2.3% | -1.7% | 14.0 | 12.4%
O=C(CSc1ccccn1)Nc1ccc(Br)cn1 | 11.5% | 21.2* | 42.2% | -7.6% | 66.9 | -1.0%
O=C1NC(=O)N(c2ccc3c(c2)OCO3)C(=O)/C1=C/c1cccs1 | 18.5% | 1.1 | 16.6% | -0.1% | 48.7* | 17.8%
O=C(c1ccc(N2CCN(C(=O)c3cccc(F)c3)CC2)cc1)c1cccc(F)c1 | ? | -2.0 | 13.1µM* | -1.1% | -18.1 | 21.2%
CCn1ccnc1CN1CCC(n2nccc2NC(=O)CCc2ccccc2)CC1 | 8.28µM* | 9.5 | 46.5% | -2.2% | 19.3 | 60.3%
NNC(=O)c1cccn(Cc2cccc(C(F)(F)F)c2)c1=O | ? | 13.1 | ? | -1.1% | 24.4 | 88.7%
CCOc1cc(CNC(C)(C)CO)cc(Br)c1OCc1ccc(Cl)cc1Cl | 9.28µM* | -2.7 | ? | -6.8% | -17.3 | 1.5%
CCCCNC(=O)NS(=O)(=O)c1ccc(NC(=O)CCC(=O)c2cccs2)cc1 | 45.5% | -0.6 | -2.2% | 0.4% | 8.1 | -5.2%
COc1ccc(NC(=O)CN(C)C(=O)c2cccc(S(=O)(=O)N3CCCc4ccccc43)c2)cc1 | ? | nt | 13.1µM* | 1.1% | nt | -14.6%
O=C(c1cccs1)c1coc2ccc(O)cc12 | 1.4% | 75.4* | nt | -14.7% | 81.3* | 0.5%
Nc1nnc(SCC(=O)NC23CC4CC(CC(C4)C2)C3)s1 | -18.2% | -1.9 | nt | 3.3% | -4.4 | 4.1%
CN(CC(=O)Nc1ccc(Cl)c(Cl)c1)Cc1nnc(-c2ccc(F)cc2)o1 | 16.9% | 19.0 | -2.8% | -3.6% | 14.0 | 32.2%
O=C1CSC(c2ccc([N+](=O)[O-])cc2)N1Cc1ccccc1 (stereo not given) | -9.0% | -3.3 | -10.3% | 1.7% | -4.7 | 0.0%
NNc1nc(-c2ccccc2)cc(-c2ccc(Br)cc2)n1 | 5.2% | 2.1 | ? | -9.8% | -9.0 | 17.0%
CCOc1ccc(-c2cc(NC(=O)c3c(F)cccc3F)c(C(=O)O)s2)cc1 | 35.6% | 10.8 | ? | -3.8% | 39.5* | -22.2%
C=CCc1cc(/C=C2/NC(=O)NC2=O)cc(OCC)c1O | 1.04µM* | -1.3 | -3.9% | 1.1% | 1.9 | 1.3%
CCOC(=O)c1cnn(CCOC(=O)c2ccc(F)cc2)c1NC(=O)c1ccc(F)cc1 | 36.8% | -2.0 | 6.2% | 10.5% | -10.8 | -15.1%
C=C(CC1([C@@H](NP(=O)(c2ccccc2)c2ccccc2)[C@H]2C[C@@H]2CCCC)CC1)c1ccccc1 | 9.28µM* | 0.8 | 5.86µM* | 9.9% | -10.5 | -11.0%
COc1cc(/C=N/NC(=O)CNC(=O)c2ccc3c(c2)OCCO3)ccc1O | 2.8% | 11.0 | ? | -0.2% | 16.5 | 4.7%
COc1ccc(-c2c(C)oc3cc(O)cc(O)c3c2=O)cc1OC | ? | -1.4 | 1.8% | ? | 38.5 | -2.5%
Cc1ccc(C(=O)N/C(=C\c2ccc3c(c2)OCO3)C(=O)Nc2ccc(C(=O)O)cc2)cc1 | ? | 13.7 | 27.1% | 2.3% | 39.0* | 11.5%
COCC(C)N=C1NN=C(c2c[nH]c3ccccc23)CS1 (stereo not given) | 0.0% | 63.7* | 138.8% | 12.8% | 53.4* | 67.0%
CCN1CCN(c2cc(C)nc(-c3ccccc3O)n2)CC1 | ? | -2.3 | ? | 0.4% | -10.3 | 20.5%
CCOC(=O)C(CCCOc1ccccc1C)C(=O)OCC | 9.28µM* | 3.8 | -21.7% | -28.7% | -6.3 | 52.3%
SMILES | Pf growth 96h | Cycloheximide cs | Pf growth 48h | SARS PLP yeast | Shiga inhibitor | AMA1 RON2 block
COC(=O)c1cccc(COC(=O)c2ccc(CS(=O)(=O)c3ccc(C)cc3)cc2)c1 | 12.4% | -2.5 | -27.3% | 0.1% | -12.1 | -2.5%
CN(C(=O)/C=C/c1ccc2c(c1)OCO2)c1ccccc1 | ? | 41.7* | 82.0% | -2.5% | 92.0* | 1.9%
COc1ccc(-c2coc3cc(O)cc(O)c3c2=O)cc1OC | 36.9% | 26.7* | -2.5% | 4.0% | 56.0* | -3.1%
Cc1ccc(CNC(=O)c2ccc(CS(=O)(=O)c3ccccc3)o2)cc1 | 4.65µM* | -2.5 | 7.6% | -0.5% | -8.7 | 13.9%
COc1ccccc1NC(=O)CSc1nnc(-c2ccc(C)cc2)o1 | ? | 41.0* | 281.4% | 3.0% | 55.7 | -5.9%
COc1cccc(C(=O)Nc2sc3c(c2C(=O)O)CCCC3)c1 | 58.8% | 36.7* | 28.5% | -4.5% | 104.0* | 0.2%
Oc1ccc(Br)cc1CNc1nccs1 | ? | -2.4 | ? | -3.9% | 16.4 | 11.0%
CS(=O)(=O)c1nc(-c2ccccc2)cc(-c2ccccc2)c1C#N | 1.65µM* | 1.7 | ? | 4.0% | -24.7 | 0.0%
CCN(Cc1cccc(OC)c1)CC1CCCN(CCc2cccc(OC)c2)C1 (stereo not given) | ? | -3.1 | ? | -4.5% | -9.6 | -11.7%
O=C(N/N=C/c1ccc2cccnc2c1)c1nc2ccccc2c(=O)[nH]1 | 40.8% | 29.6* | 46.3% | 0.4% | 34.9* | -12.1%
O=[N+]([O-])c1cccc(/C=N/N2CCN(Cc3ccc(Cl)cc3)CC2)c1 | 12.1% | -2.7 | -12.4% | 0.7% | 20.3 | ?
Nc1nccnc1C(=O)OCC(=O)Nc1cccc(S(=O)(=O)N2CCCCC2)c1 | ? | -3.3 | 5.3% | 14.9% | -8.3 | 10.6%[11.6 µM]
CN(C)S(=O)(=O)c1cccc(COC(=O)c2ccc3c(c2)OCO3)c1 | 64.1% | 12.8 | 16.1% | -1.2% | 37.0 | 2.8%
CCOC(=O)N1CCN(Cc2nc3cc(NC(=O)c4ccco4)ccc3n2CC)CC1 | -19.0% | 22.9* | -2.0% | -0.7% | 32.4 | 3.3%
FC(F)(F)c1cccc(N2CCN(C(=S)NCC3CCCO3)CC2)c1 (stereo not given) | 40.6% | 2.7 | ? | -5.5% | -16.6 | 1.8%
Cc1cc2nc(SCCN3CCCC3)[nH]c2cc1C | -3.1% | 12.5* | nt | -2.1% | 13.7 | 6.2%
CCCNc1nc(Nc2ccc(C)cc2)nc(N2CCCC2)n1 | 2.08µM* | -1.7 | nt | -32.5% | -2.7 | -12.2%
CCCNC(=O)Cn1cnc2sc(C(=O)NCCN(CC)CC)c(C)c2c1=O | 130.2% | -3.4 | 23.5% | 2.7% | -9.5 | -5.2%
Cc1ccc2sc(N(CCCN(C)C)C(=O)c3ccc(S(=O)(=O)N4CCOCC4)cc3)nc2c1C | ? | nt | 13.1µM* | -2.1% | nt | -2.6%
CCOc1cccc(CN2CCC(Oc3ccc(C(=O)N4CCCC4)cc3)CC2)c1 | ? | 9.4 | ? | -1.5% | 16.4 | -9.6%
O=C(C=Cc1ccccn1)c1ccccc1 | nt | nt | nt | nt | nt | 2.1%
CC(=O)c1ccc(NC(=O)C(C)OC(=O)c2cccc(-n3cnnn3)c2)cc1 (stereo not given) | 23.9% | nt | -0.5% | 3.7% | nt | 0.4%
